Results from PubChem BioAssay.
The source made the active and inactive calls.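 The calls were made as follows, unless noted: active = inhibition of the reporter signal at or above 50%; inactive = inhibition below 50%.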

Tests used:
[1] = inhibitors of TNFa-induced NFkB p65 translocation, primary screen, imaging, HUVEC, MLSMR starter and 10KST1 sets (AID 438;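 active = inhibition above 20% together with a positive visual image hit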;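 also: compound added about 3h40 before a 20 min TNFalpha stimulation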;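 as to inhibition: signal is the nuclear over cytoplasmic p65 intensity ratio per well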); settings: HUVEC TNFa-induced p65 nuclear translocation; cell count: measured here: nuclei count (cytotoxicity indicator), at 2.08 µM; inhibition: at 2 µM, stronger effect = higher value, 0% TNFa-plus-vehicle, 100% no-TNFa wells
[2] = inhibitors of mutant huntingtin aggregation, primary screen, imaging, exon1htt(103Q)mCFP cells, high-content imaging (AID 483;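 active = visual image review flags a hit and inhibition of aggregation exceeds 20%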;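 also: compound exposure lasted 3 days before fixation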;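 as to nuclei count: percent of the per-plate median nuclei count of sample wells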); settings: exon1htt(103Q)mCFP cell line, aggregate imaging, at 2 µM; inhibition of aggregation: stronger effect = higher value; nuclei count: measured here: cell count, toxicity
[3] = inhibitors of E-selectin induction by TNFa, primary screen, imaging, HUVEC, immunofluorescence, MLSMR starter and 10KST1 sets (AID 487;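 active = visually confirmed hit in the image check and inhibition above 20%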;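 as to inhibition: signal is fraction of cell area covered by stained E-selectin grains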;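 as to nuclei count: 100% = median nuclei count of all wells on the same plate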); settings: HUVEC TNFalpha-induced E-selectin immunofluorescence imaging, at 2 µM; inhibition: stronger effect = higher value; nuclei count: measured here: cell number, toxicity
[4] = target: Voltage-gated potassium channel subunit beta-2 (Rattus norvegicus) (UniProt P62483); assay: KvBeta enzyme negative modulators, primary screen, biochemical, NADPH fluorescence (AID 622;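 active = fluorescence slope higher than the sample average by over 3 SD, cut at about -0.22 in these data, passing the limit was not always enough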;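 also: slope of raw intensity against log time taken from 70 to 1610 s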); settings: recombinant KvBeta, 4-cyanobenzaldehyde reduction, at 10 µM, stronger effect = higher value
[5] = target: Voltage-gated potassium channel subunit beta-2 (Rattus norvegicus) (UniProt P62483); assay: KvBeta positive modulators, primary screen, biochemical, NADPH fluorescence (AID 623;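 active = NADPH fluorescence slope more negative than the mean of all samples by about 3 SD, 99.7% confidence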;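 also: fluorescence intensity change per second fitted from 20 to 320 s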); settings: Recombinant KvBeta, NADPH fluorescence decrease slope, 10 min; at 10 µM; stronger effect = lower value
[6] = target: Alpha-2C adrenergic receptor (Homo sapiens) (UniProt P18825); assay: modulators of alpha2C/GIRK thallium flux, primary screen, cell-based, HEK293 alpha2C/GIRK1/2 (AID 624;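 active = fluorescence slope after compound addition differing from the mean of all screened samples at 99.7% confidence, in either direction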;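 also: slope of fluorescence ratio to pre-addition baseline per second over 15 to 24 s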); settings: thallium flux BTC fluorescence, at 10 µM, actives lie on both sides
[7] = inhibitors of Sendai virus-induced IRF3 signaling, primary screen, TLR/RLR signaling modifier project, cell-based, Sendai virus stimulus, luciferase, 10K MLSCN set (AID 602276;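 active = inhibition at or above 50% at 10 µM; inactive = inhibition below 50%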;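 also: firefly luciferase from ISG56 promoter only with Renilla not read in this screen; 0% = Sendai virus plus DMSO and 100% = medium plus DMSO without virus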); settings: HEK293 RL24 IRF3 luciferase reporter, at 10 µM, stronger effect = higher value
[8] = inhibitors of poly I:C-induced TLR3 signaling, primary screen, cell-based, poly I:C stimulus, luciferase, 10K MLSCN set (AID 602277); settings: HEK293-TLR3 RL24 IRF3 luciferase reporter, at 10 µM, stronger effect = higher value

Sequence of Alpha-2C adrenergic receptor (Homo sapiens) (P18825 whole entry, looked up): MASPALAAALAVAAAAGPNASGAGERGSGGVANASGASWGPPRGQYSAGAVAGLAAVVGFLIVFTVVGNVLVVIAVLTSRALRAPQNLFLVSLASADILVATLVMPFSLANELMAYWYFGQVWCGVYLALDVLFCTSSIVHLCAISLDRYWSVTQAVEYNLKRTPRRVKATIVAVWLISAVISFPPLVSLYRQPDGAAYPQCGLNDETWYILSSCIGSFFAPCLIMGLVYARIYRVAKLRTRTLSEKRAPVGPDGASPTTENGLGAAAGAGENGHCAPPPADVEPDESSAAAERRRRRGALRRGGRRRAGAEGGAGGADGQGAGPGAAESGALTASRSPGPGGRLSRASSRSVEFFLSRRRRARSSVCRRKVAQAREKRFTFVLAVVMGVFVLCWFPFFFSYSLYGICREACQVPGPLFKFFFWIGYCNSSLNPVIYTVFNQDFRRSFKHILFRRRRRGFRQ
Sequence of Voltage-gated potassium channel subunit beta-2 (Rattus norvegicus) (P62483 whole entry, looked up): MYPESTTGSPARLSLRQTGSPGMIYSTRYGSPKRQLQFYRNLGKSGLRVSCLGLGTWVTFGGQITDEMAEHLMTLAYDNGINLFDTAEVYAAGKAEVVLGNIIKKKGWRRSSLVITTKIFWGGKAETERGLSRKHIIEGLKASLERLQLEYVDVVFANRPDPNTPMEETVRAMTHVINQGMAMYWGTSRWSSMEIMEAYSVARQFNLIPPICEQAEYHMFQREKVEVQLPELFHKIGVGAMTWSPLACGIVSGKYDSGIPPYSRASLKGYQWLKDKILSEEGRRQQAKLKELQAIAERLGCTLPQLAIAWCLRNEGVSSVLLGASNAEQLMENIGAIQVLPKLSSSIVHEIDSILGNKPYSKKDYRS

N#Cc1cnc(SCCc2ccccc2)nc1N
cell count [1]: 630
inhibition [1]: -13.1% (inactive)
inhibition of aggregation [2]: -5.2% (inactive)
nuclei count [2]: 93.9%
inhibition [3]: -14.8% (inactive)
nuclei count [3]: 108%
fluorescence slope [4]: -0.291 (inactive)
NADPH fluorescence slope [5]: -5.5e-05 (inactive)
slope [6]: 0.00492 (inactive)
inhibition [7]: -34% (inactive)
inhibition [8]: -61.8% (inactive)

C=CCn1c(-c2cccs2)nc2nc3ccccc3nc21
cell count [1]: 546
inhibition [1]: -5.4% (inactive)
inhibition of aggregation [2]: -7.5% (inactive)
nuclei count [2]: 90.1%
inhibition [3]: -77.5% (inactive)
nuclei count [3]: 141%
fluorescence slope [4]: -0.602 (inactive)
NADPH fluorescence slope [5]: 4.4e-06 (inactive)
slope [6]: 0.0057 (inactive)
inhibition [7]: -3.42% (inactive)
inhibition [8]: 2.94% (inactive)

O=C(Cn1nnc(-c2cc(Cl)ccc2-n2cnnn2)n1)N1CCCc2ccccc21
cell count [1]: 574
inhibition [1]: -2.1% (inactive)
inhibition of aggregation [2]: -3.1% (inactive)
nuclei count [2]: 97.2%
inhibition [3]: -13.8% (inactive)
nuclei count [3]: 105%
fluorescence slope [4]: -0.425 (inactive)
NADPH fluorescence slope [5]: -0.000127 (inactive)
slope [6]: 0.00585 (inactive)
inhibition [7]: 17.3% (inactive)
inhibition [8]: 23.2% (inactive)

O=C1C(Cl)=C(NCC2CCCO2)C(=O)N1CCc1ccccc1 (centres undefined)
cell count [1]: 711
inhibition [1]: -10% (inactive)
inhibition of aggregation [2]: 9.2% (inactive)
nuclei count [2]: 102%
inhibition [3]: 27.8% (inactive)
nuclei count [3]: 107%
fluorescence slope [4]: -0.448 (inactive)
NADPH fluorescence slope [5]: 1.5e-05 (inactive)
slope [6]: 0.00576 (inactive)
inhibition [7]: -53.6% (inactive)
inhibition [8]: -108% (inactive)

O=C(OC1CCOC1=O)c1ccc(S(=O)(=O)N2CCCCCC2)cc1 (centres undefined)
cell count [1]: 466
inhibition [1]: 1.1% (inactive)
inhibition of aggregation [2]: -2.3% (inactive)
nuclei count [2]: 92.8%
inhibition [3]: -116% (inactive)
nuclei count [3]: 97.1%
fluorescence slope [4]: -0.329 (inactive)
NADPH fluorescence slope [5]: 7.8e-06 (inactive)
slope [6]: 0.00585 (inactive)
inhibition [7]: 5.47% (inactive)
inhibition [8]: 14.9% (inactive)

Cc1cccc(-c2cc3nc4c(c(N5CCC6(CC5)OCCO6)n3n2)CCCC4)c1
cell count [1]: 627
inhibition [1]: -5.5% (inactive)
inhibition of aggregation [2]: 19.8% (inactive)
nuclei count [2]: 116%
inhibition [3]: -139% (inactive)
nuclei count [3]: 156%
fluorescence slope [4]: -0.419 (inactive)
NADPH fluorescence slope [5]: 4.7e-05 (inactive)
slope [6]: 0.00699 (inactive)
inhibition [7]: -1.5% (inactive)
inhibition [8]: -27.3% (inactive)

Cc1noc(C)c1CSc1nc2cc(S(=O)(=O)N3CCOCC3)ccc2o1
cell count [1]: 515
inhibition [1]: -12.1% (inactive)
inhibition of aggregation [2]: -33.5% (inactive)
nuclei count [2]: 135%
inhibition [3]: -52% (inactive)
nuclei count [3]: 118%
fluorescence slope [4]: -0.478 (inactive)
NADPH fluorescence slope [5]: -0.000262 (inactive)
slope [6]: 0.00432 (inactive)
inhibition [7]: 16.1% (inactive)
inhibition [8]: 19.5% (inactive)

CC(C)N(Cc1nc(-c2ccc(Cl)cc2)no1)C(=O)CN(C)S(=O)(=O)c1ccc(Cl)cc1
cell count [1]: 629
inhibition [1]: -2.8% (inactive)
inhibition of aggregation [2]: -11.8% (inactive)
nuclei count [2]: 95.7%
inhibition [3]: -53.8% (inactive)
nuclei count [3]: 106%
fluorescence slope [4]: -0.467 (inactive)
NADPH fluorescence slope [5]: -5.4e-05 (inactive)
slope [6]: 0.00647 (inactive)
inhibition [7]: 20.4% (inactive)
inhibition [8]: 25.9% (inactive)

O=C(Nc1ccccc1N1CCN(c2ccc(F)cc2)CC1)c1ccccc1
cell count [1]: 423
inhibition [1]: 7.6% (inactive)
inhibition of aggregation [2]: -1% (inactive)
nuclei count [2]: 104%
inhibition [3]: -122% (inactive)
nuclei count [3]: 134%
fluorescence slope [4]: -0.44 (inactive)
NADPH fluorescence slope [5]: -3.4e-05 (inactive)
slope [6]: 0.00515 (inactive)
inhibition [7]: 14% (inactive)
inhibition [8]: 21.1% (inactive)

c1ccc(-c2nnc(CSc3nncs3)o2)cc1
cell count [1]: 322
inhibition [1]: 16.3% (inactive)
inhibition of aggregation [2]: -19% (inactive)
nuclei count [2]: 110%
inhibition [3]: -49.2% (inactive)
nuclei count [3]: 106%
fluorescence slope [4]: -0.402 (inactive)
NADPH fluorescence slope [5]: -2e-05 (inactive)
slope [6]: 0.00275 (inactive)
inhibition [7]: -21.1% (inactive)
inhibition [8]: -78.9% (inactive)

Cc1cccc(Nc2ncc3c(n2)CC(c2ccco2)CC3=O)c1 (centres undefined)
cell count [1]: 386
inhibition [1]: -1% (inactive)
inhibition of aggregation [2]: -7% (inactive)
nuclei count [2]: 84.1%
inhibition [3]: -29% (inactive)
nuclei count [3]: 187%
fluorescence slope [4]: -0.378 (inactive)
NADPH fluorescence slope [5]: -1.7e-05 (inactive)
slope [6]: 0.003 (inactive)
inhibition [7]: -2.61% (inactive)
inhibition [8]: -12.4% (inactive)

CCN1CCN(Cc2nc3c(c(=O)[nH]c(=O)n3C)n2Cc2ccccc2Cl)CC1
cell count [1]: 584
inhibition [1]: 1% (inactive)
inhibition of aggregation [2]: 7.9% (inactive)
nuclei count [2]: 71.4%
inhibition [3]: -20.8% (inactive)
nuclei count [3]: 95.5%
fluorescence slope [4]: -0.583 (inactive)
NADPH fluorescence slope [5]: -3.1e-05 (inactive)
slope [6]: 0.00512 (inactive)
inhibition [7]: 9.74% (inactive)
inhibition [8]: 29% (inactive)

CCc1ccc(NC(=O)C2CC(=O)N(C(C)C)C2)cc1 (centres undefined)
cell count [1]: 346
inhibition [1]: -6.8% (inactive)
inhibition of aggregation [2]: 23.8% (inactive)
nuclei count [2]: 92.5%
inhibition [3]: -6.6% (inactive)
nuclei count [3]: 75.6%
fluorescence slope [4]: -0.62 (inactive)
NADPH fluorescence slope [5]: 2.5e-05 (inactive)
slope [6]: 0.00536 (inactive)
inhibition [7]: 7.09% (inactive)
inhibition [8]: 0.245% (inactive)

COc1ccc(N2CCN(c3ccc(NC(=O)C4CCCCC4)cc3C#N)CC2)cc1
cell count [1]: 676
inhibition [1]: -0.6% (inactive)
inhibition of aggregation [2]: -30.8% (inactive)
nuclei count [2]: 104%
inhibition [3]: -14.3% (inactive)
nuclei count [3]: 121%
fluorescence slope [4]: -0.586 (inactive)
NADPH fluorescence slope [5]: -1.7e-05 (inactive)
slope [6]: 0.00529 (inactive)
inhibition [7]: 4.18% (inactive)
inhibition [8]: 7.51% (inactive)

COc1ccccc1OCC(=O)N1CCNC1=O
cell count [1]: 652
inhibition [1]: 2.2% (inactive)
inhibition of aggregation [2]: -1.9% (inactive)
nuclei count [2]: 101%
inhibition [3]: -78.6% (inactive)
nuclei count [3]: 104%
fluorescence slope [4]: -0.548 (inactive)
NADPH fluorescence slope [5]: -4.2e-06 (inactive)
slope [6]: 0.00602 (inactive)
inhibition [7]: 0.107% (inactive)
inhibition [8]: 20.1% (inactive)

CN(Cc1ccccc1)S(=O)(=O)c1ccc(S(=O)(=O)N2CCN(CCC#N)CC2)cc1
cell count [1]: 687
inhibition [1]: -6.9% (inactive)
inhibition of aggregation [2]: -13.6% (inactive)
nuclei count [2]: 111%
inhibition [3]: -50.4% (inactive)
nuclei count [3]: 125%
fluorescence slope [4]: -0.626 (inactive)
NADPH fluorescence slope [5]: -2.8e-05 (inactive)
slope [6]: 0.00717 (inactive)
inhibition [7]: -12% (inactive)
inhibition [8]: 11.4% (inactive)

COc1cccc(-n2c(SCC(=O)N3CCCC3)nc3c([nH]c4ccccc43)c2=O)c1
cell count [1]: 493
inhibition [1]: -5.9% (inactive)
inhibition of aggregation [2]: 0.6% (inactive)
nuclei count [2]: 75.6%
inhibition [3]: 5.4% (inactive)
nuclei count [3]: 91.8%
fluorescence slope [4]: -0.544 (inactive)
NADPH fluorescence slope [5]: -1.5e-05 (inactive)
slope [6]: 0.00652 (inactive)
inhibition [7]: -9.13% (inactive)
inhibition [8]: 55.5% (active)

CCCCSc1nc2c(cnn2-c2ccc(F)cc2)c(=O)[nH]1
cell count [1]: 619
inhibition [1]: -10.7% (inactive)
inhibition of aggregation [2]: 13.9% (inactive)
nuclei count [2]: 81.3%
inhibition [3]: -19.6% (inactive)
nuclei count [3]: 122%
fluorescence slope [4]: -0.458 (inactive)
NADPH fluorescence slope [5]: -3.7e-05 (inactive)
slope [6]: 0.00558 (inactive)
inhibition [7]: 4.85% (inactive)
inhibition [8]: 12.8% (inactive)

C=CCN(C(=O)CNS(=O)(=O)c1ccccc1)C(C(=O)NCCOC)c1ccncc1 (centres undefined)
cell count [1]: 543
inhibition [1]: -18.3% (inactive)
inhibition of aggregation [2]: 18.4% (inactive)
nuclei count [2]: 93.8%
inhibition [3]: 7.6% (inactive)
nuclei count [3]: 80.2%
fluorescence slope [4]: -0.478 (inactive)
NADPH fluorescence slope [5]: 3.8e-06 (inactive)
slope [6]: 0.00567 (inactive)
inhibition [7]: 11% (inactive)
inhibition [8]: 5.34% (inactive)
